PubChem BioAssay (NCI)
This is part of a sample that, as a whole, favours compounds with a hit. Of some 83,000 tested, about 20% had one in any assay.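 Interpretation: 100, growth as untreated; towards 0, rising growth inhibition; 0, no net growth; 0 to -100, cell death. Compounds scoring below 10 were considered active.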 Values without a mark were called inactive. The source made the active and inactive calls.

Tests used:
Experiment in all cases: NCI-60 one-dose screen, 48 h (100 = growth as untreated, 0 = no growth, -100 = all killed)
Conditions in all cases: 10 µM unless noted
SR leukemia = system: SR leukemia
RPMI-8226 leukemia = system: RPMI-8226 leukemia
OVCAR-8 ovarian = system: OVCAR-8 ovarian
OVCAR-5 ovarian = system: OVCAR-5 ovarian
OVCAR-4 ovarian = system: OVCAR-4 ovarian
SK-OV-3 ovarian = system: SK-OV-3 ovarian
IGROV1 ovarian = system: IGROV1 ovarian
OVCAR-3 ovarian = system: OVCAR-3 ovarian
HS 578T breast = system: HS 578T breast
NCI/ADR-RES ovarian = system: NCI/ADR-RES ovarian
T-47D breast = system: T-47D breast
BT-549 breast = system: BT-549 breast
MDA-MB-435 melanoma = system: MDA-MB-435 melanoma
SW-620 colon = system: SW-620 colon
MCF7 breast = system: MCF7 breast
HCT-116 colon = system: HCT-116 colon
HCC-2998 colon = system: HCC-2998 colon
KM12 colon = system: KM12 colon

Row | SMILES | growth (SR leukemia) | growth (RPMI-8226 leukemia) | growth (OVCAR-8 ovarian) | growth (OVCAR-5 ovarian) | growth (OVCAR-4 ovarian) | growth (SK-OV-3 ovarian) | growth (IGROV1 ovarian) | growth (OVCAR-3 ovarian) | growth (HS 578T breast) | growth (NCI/ADR-RES ovarian) | growth (T-47D breast) | growth (BT-549 breast) [%] | growth (MDA-MB-435 melanoma) | growth (SW-620 colon) | growth (MCF7 breast) | growth (HCT-116 colon) | growth (HCC-2998 colon) | growth (KM12 colon)
1 | CS(=O)(=O)Nc1cncc(-c2ccc3ncnc(Nc4ccc(F)c(Cl)c4)c3c2)c1 | 23.3% | 15.7% | 47.1% | 33.3% | 63.4% | -0.027% (active) | -17.2% (active) | 22.1% | 3.01% (active) | 84% | -9.57% (active) | 32.4 | 49% | 43.1% | 13.1% | 19.6% | 66% | 59.4%
2 | Cc1ccc2[nH]c(=O)c3c(c2c1)OC(N)=C(C#N)C31C(=O)c2cccc3cccc1c23 (stereo unspecified) | 92.9% | 97.8% | 103% | 97.4% | 89.4% | 105% | 90% | 101% | 93.9% | 102% | 85.8% | 102 | 97.6% | 101% | 88.2% | 101% | 106% | 94.4%
3 | Cc1cc2nc3c4ccccc4n(CCN(C)C)c3nc2cc1C | 4.17% (active) | -19.7% (active) | 6.84% (active) | 15.6% | -1.33% (active) | 13.3% | 5.07% (active) | 18% | 3.81% (active) | 6.55% (active) | 32.2% | 53.1 | 8.26% (active) | -30.8% (active) | -0.456% (active) | 7.19% (active) | 22.1% | 17.4%
4 | Cc1ccc(C)c(-n2c(-c3ccc(Br)cc3)csc2=NC(=O)c2ccccc2F)c1 | -11.5% (active) | -11.2% (active) | 65.3% | 112% | 40.6% | 86.9% | 213% | 75.5% | 101% | 56.7% | 41.3% | 28.7 | 67.2% | 69.6% | 59.1% | 22.9% | 117% | 60.8%
5 | O=C(Nc1ccc(F)cc1)Nc1ccccc1CNc1nc(Nc2ccc(OCCN3CCCC3)cc2)ncc1Cl | 2.14% (active) | -4.89% (active) | 23.1% | 16.9% | -7.62% (active) | 92.8% | 56.2% | -43.1% (active) | 74.3% | 44.5% | 100% | 84.9 | 16.3% | 27.8% | 32.5% | 21.8% | 48.6% | 49.6%
6 | COc1cc(C2=NN(C(C)=O)C(c3ccc(N(C)C)cc3)C2)cc(OC)c1OC (stereo unspecified) | 83.9% | 99.1% | 95.3% | 82.3% | 96.7% | 110% | 76.7% | 124% | 84.7% | 99.2% | 86.6% | 94.4 | 94.9% | 94.9% | 93.1% | 86.9% | 102% | 95.4%
7 | O=C1Nc2ccccc2/C1=C/c1cn(C[C@@H](O)Cn2c3ccccc3c(=O)c3ccccc32)c2ccccc12 | 66.3% | 67.1% | 68.5% | 86.7% | 88% | 73.3% | 53.7% | 73.5% | 62.8% | 85.4% | 62.7% | 73.3 | 85.1% | 78.7% | 45.9% | 57.7% | 76.1% | 68.2%
8 | COc1cc2oc(-c3cccc(NC(=O)c4ccc5c(c4)OCO5)c3)cc(=O)c2c(OC)c1OC | 11.5% | -53.7% (active) | 46.3% | 93.9% | 58.1% | 98.1% | 47% | 53% | 45.2% | 57.6% | 26.3% | 41.4 | 53.3% | 64% | 43.6% | 35.5% | 53.1% | 51.3%
9 | Cc1[nH]c(C(=O)Nc2cccc(OC3CCNCC3)c2)c(Cl)c1Cl | 13.6% | 43.2% | 94.2% | 95.4% | 98.6% | 96.5% | 60.6% | 82.4% | 56.6% | 89.2% | 87.9% | 84.6 | 43% | 0.537% (active) | 47.4% | 46.2% | 2.97% (active) | 57%
10 | CCc1ccc(CCC(=O)Nc2ncc(Cc3ccc(Cl)cc3)s2)o1 | 18.4% | 31.5% | 31.3% | 52.1% | 63.8% | 37.4% | 34.8% | 1.07% (active) | 2.63% (active) | 17.3% | 37% | 61.3 | -64.3% (active) | 18.6% | 20% | 29.3% | 46.9% | 21.6%
11 | CCOC(=O)c1c(NC(=O)c2ccc(OC)cc2)sc2c(CN(C)C)c(O)ccc12 | -21.5% (active) | 15.8% | 84.2% | 90.6% | 85.2% | 99.6% | 90.7% | 106% | 88.9% | 84.5% | 77.3% | 95.5 | 68.8% | 70.4% | 70.4% | 51.3% | 23.1% | 81.8%
12 | COc1ccc(-c2cn(-c3ccc(Cl)cc3)c(SCC(=O)c3ccc([N+](=O)[O-])cc3)n2)cc1 | 90.1% | 97.2% | 51.8% | 90.5% | 38.7% | 85.2% | 83% | 106% | 41% | 79.5% | 83.4% | 89.7 | 79.5% | 86.1% | 82.4% | 74.6% | 103% | 94.8%
13 | CCN(CC)CCOc1nc2c3ccc(Cl)cc3nn2c2ccccc12 | 5.43% (active) | -8.15% (active) | 28.6% | 34% | 35.4% | 56% | 10.1% | 54.6% | 55.2% | 25.3% | 53.4% | 70.3 | 36.3% | 19.7% | 2.07% (active) | 5.87% (active) | 15.4% | 43.1%
14 | COc1ccc(-c2cc(C(=O)N3N=C(c4ccc(N)cc4)CC3c3ccccc3)c3ccccc3n2)cc1 (stereo unspecified) | 22.6% | 23.5% | 47.5% | 64.7% | 65% | 34.9% | 49.5% | 10.7% | 36.8% | 34.4% | 38.2% | 41.3 | -20% (active) | 23.4% | 24.1% | 17.8% | 59.9% | 25.1%
15 | COc1cc(Nc2c3ccc(Cl)cc3nc3ccc(OC)cc23)c2ncccc2c1 | 19.8% | 55.5% | 46.1% | 70.2% | 20.3% | 52.5% | 32.2% | 33.9% | 65.1% | 53.9% | 48.6% | 56.2 | 65.6% | 45.7% | 40.3% | 26% | 44.8% | 39.3%
16 | CCOC(=O)c1c(-c2ccccc2)n2c(=O)cc(C)c3c(O)c(O)cc1c32 | 22.4% | 36.5% | 29.1% | 70.1% | 15.4% | 76.3% | 61.2% | 0.992% (active) | 87.7% | 15.3% | 55% | 89.8 | 79.7% | 55.4% | 29.9% | 24.5% | 61.3% | 64.3%
17 | CN(C)Cc1ccc(C(=O)Nc2ccc3ncnc(Nc4ccc(Oc5cccc(F)c5)c(Cl)c4)c3c2)cc1 | -18.1% (active) | -24.7% (active) | 14.2% | -28.7% (active) | -24.4% (active) | 19% | -50.7% (active) | -24.2% (active) | -11.7% (active) | 22.7% | 10% | 80.2 | -89.4% (active) | -73.1% (active) | -62.1% (active) | -39.7% (active) | -65.3% (active) | -5.02% (active)
